This passage reports Inhibition results from ChEMBL document CHEMBL1157539, “Thousands of chemical starting points for antimalarial lead identification” (Nature, 2010).

Holding throughout (assay type): functional
For assay [1], the system named is Plasmodium falciparum. As to the kind of experiment: GSK_TCMDC: Inhibition of Plasmodium falciparum 3D7 in whole red blood cells, using parasite LDH activity as an index of growth. Test compounds present at 2uM.
Assay [2] deals with Plasmodium falciparum. The experiment in a line: GSK_TCMDC: Inhibition of Plasmodium falciparum Dd2 in whole red blood cells, using parasite LDH activity as an index of growth. Test compounds present at 2uM.
Another assay relates to HepG2. As to the kind of experiment: GSK_TCMDC: Percent inhibition of human HepG2 cell line. Test compounds present at 10uM.

Values joined by “and” are separate entries in the source; they are usually repeats but may differ in a detail not shown here. Equal values may be shown once.

Broadly, the Inhibition is how much of the control response was suppressed. The low end stands for a response near the control, the high end for a response far below the control. Consider `Cl.OC(CN1CCN(c2cccc(Cl)c2)CC1)C(c1ccccc1)c1ccccc1` (stereo not drawn), for which the results for the Inhibition in the assay with Plasmodium falciparum [1], in the assay with Plasmodium falciparum [2] and with HepG2 were 85%, 4% and 0%, respectively.
The corresponding values for `CN1CCC(C(=O)Nc2cccc(-c3cccc(-c4nc5cc(F)ccc5[nH]4)c3)c2)CC1` are 100%, 27% and 32%.
Turning to `Cc1ccnc(NC(c2cccc(Cl)c2Cl)c2ccc3cccnc3c2O)c1` (stereo not drawn), the Inhibition in the assay with Plasmodium falciparum [1] worked out at 86%; in the assay on Plasmodium falciparum [2], 38%; in the assay with HepG2 it was 46%.
The corresponding values for `CO/C(=C\C=C\c1cc2cc(Cl)c(Cl)cc2[nH]1)C(=O)NCCCCN1CCN(c2ccccc2OC)CC1` are 100%, 96% and 55%.
In the same order, the values of `COc1ccc(CCC(C)(C)NCC(O)c2cccc(C(F)(F)F)c2)cc1` (stereo not drawn) are 99%, 98% and 26%.
The corresponding values for `COc1cc(/C=C/C(=O)NC2CCC(N3CCC(c4ccccc4C)CC3)CC2)cc(OC)c1` (stereo not drawn) are 89%, 11% and 51%.
On to `O=C(NCCCCN1CCCC2c3ccc(O)cc3CCC21)c1ccc(-c2ccccc2)cc1` (stereo not drawn), for which the Inhibition was 96% in the assay on Plasmodium falciparum [1]; 32% and 26% in the assay on HepG2.
For the molecule `CCc1nn2c(Nc3ccncc3)cc(C)nc2c1-c1ccccc1`, the Inhibition with Plasmodium falciparum [1] worked out at 100%; in the assay with Plasmodium falciparum [2] it was 98%; with HepG2, 4%.
Take `COc1ccccc1CNc1ccnc(NCCc2cccc(C(F)(F)F)c2)n1`: the Inhibition in the assay on Plasmodium falciparum [1] is given as 93%; in the assay with Plasmodium falciparum [2] it was 68%; in the assay on HepG2, 39%.
For `COC1(C)Oc2ccc3cccc([N+](=O)[O-])c3c2C1=O` (stereo not drawn), the Inhibition in the assay on Plasmodium falciparum [1] is 98%; in the assay on Plasmodium falciparum [2], 0%; with HepG2, 3%.
Take `Cl.Oc1ccc2c(c1CNC1CCCCC1)CCCC2`: the figures for the Inhibition in the assay with Plasmodium falciparum [1], in the assay with Plasmodium falciparum [2] and in the assay with HepG2 were 98%, 94% and 0%, respectively.
The corresponding values for `Clc1ccc2nnc(-c3c(Cl)cccc3Cl)n2n1` are 96%, 60% and 29%.
Consider `Cc1nnc(-c2ccc3ccccc3c2)c2cn(-c3cccc([N+](=O)[O-])c3)nc12`, for which the Inhibition was determined as 91% in the assay with Plasmodium falciparum [1], 67% with Plasmodium falciparum [2] and 29% in the assay on HepG2.
In the case of `CC1CN(CC(O)Cn2c3ccc(Br)cc3c3cc(Br)ccc32)CC(C)O1` (stereo not drawn), the results for the Inhibition in the assay with Plasmodium falciparum [1], in the assay on Plasmodium falciparum [2] and in the assay with HepG2 were 100%, 100% and 0%, respectively.
For the molecule `CCOc1cc(NCCCNc2ncc([N+](=O)[O-])cc2C)nc2ccccc12`, the figures for the Inhibition in the assay on Plasmodium falciparum [1], in the assay on Plasmodium falciparum [2] and in the assay with HepG2 were 84%, 64% and 10%, respectively.
For `CCc1ccc(OCc2ccccc2C(=O)Nc2ccc3nc(C)cc(N)c3c2)cc1.Cl`, the Inhibition in the assay on Plasmodium falciparum [1] came out at 99%; in the assay on Plasmodium falciparum [2], 74%; in the assay with HepG2 it was 98%.
In the same order, the values of `COc1ccc(-c2ccc(NC(=O)c3cccc(Cl)c3)c(F)c2)cc1CNC(C)C.O=C(O)C(F)(F)F` are 93%, 14% and 19%.
For `CCCNc1ccc2nccc(CCN3CCC(NCc4ccc5c(n4)NC(=O)CS5)CC3)c2n1`, the Inhibition in the assay on Plasmodium falciparum [1] was 100%; with Plasmodium falciparum [2], 0%; in the assay on HepG2, 24%.
